In the library only some 3.8% were active in any assay of this set; here they are far more common.
HSF1 activator: increases HSF-1 driven luciferase reporter signal | activation, % at 9 µM | AID 504408 | actives 1.7% (n = 300,000) | NIH3T3-HGL HSF-1 luciferase reporter, MG132, 8 h; 100% = twice DMSO control signal;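 active means mean replicate activation of at least 50% with a set share of replicates each reaching 50%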;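 further: 0% = median of the neutral control wells and 100% = twice that signal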
HSP90 inh: inhibitors of HSP90 luciferase refolding in rabbit reticulocyte lysate | actives 0.91% (n = 290,000) | AID 1789 | inhibition, % at 5.6 µM | luciferase refolding luminescence, 3 h;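 active means inhibition above the screen-wide mean plus 3 SD, computed separately per campaign, cut at about 16% in these data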;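 further: 0% = DMSO wells and 100% = 60 µM geldanamycin wells; inhibitors lower the luminescence because luciferase stays unfolded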
NALP1 yeast inh: NALP1 inhibition. AID 2071. inhibition, % at 10 µM. actives 0.61% (n = 280,000). S. cerevisiae NALP1/ASC/caspase-1 growth, X-gal OD620, 72 h; in the data active means inhibition mostly above about 24%, no sharp cut-off; inactive means mostly below about 32%
HSF1 inh: HSF1 inhibition | activity change, negative = inhibition, % at 7.5 µM (by protocol) | AID 2098 | NIH3T3-HGL HSE-luciferase, MG132-induced, luminescence 8 h; hits give low values | actives 0.77% (n = 300,000);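 active means more than half of replicate wells show activity change below -50%, luminescence cut by over half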;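 further: luciferase reports HSF-1 transcriptional activity via heat shock element; 0% = median of DMSO wells and -100% = zero luminescence signal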
pCIP destab: compounds decreasing mouse p/CIP protein stability. Q05BA5. actives 0.01% (n = 290,000). AID 1984. decrease of EGFP signal, % at 10 µM. F442A p/CIP-EGFP cells, EGFP fluorescence, 16 h;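 active means EGFP signal decrease of at least 30% at 10 µM or well 3 SD below plate mean, unless failing retest; inactive means the rest, including hits failing retest or dose response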
Target sequence (Q05BA5 1-1403): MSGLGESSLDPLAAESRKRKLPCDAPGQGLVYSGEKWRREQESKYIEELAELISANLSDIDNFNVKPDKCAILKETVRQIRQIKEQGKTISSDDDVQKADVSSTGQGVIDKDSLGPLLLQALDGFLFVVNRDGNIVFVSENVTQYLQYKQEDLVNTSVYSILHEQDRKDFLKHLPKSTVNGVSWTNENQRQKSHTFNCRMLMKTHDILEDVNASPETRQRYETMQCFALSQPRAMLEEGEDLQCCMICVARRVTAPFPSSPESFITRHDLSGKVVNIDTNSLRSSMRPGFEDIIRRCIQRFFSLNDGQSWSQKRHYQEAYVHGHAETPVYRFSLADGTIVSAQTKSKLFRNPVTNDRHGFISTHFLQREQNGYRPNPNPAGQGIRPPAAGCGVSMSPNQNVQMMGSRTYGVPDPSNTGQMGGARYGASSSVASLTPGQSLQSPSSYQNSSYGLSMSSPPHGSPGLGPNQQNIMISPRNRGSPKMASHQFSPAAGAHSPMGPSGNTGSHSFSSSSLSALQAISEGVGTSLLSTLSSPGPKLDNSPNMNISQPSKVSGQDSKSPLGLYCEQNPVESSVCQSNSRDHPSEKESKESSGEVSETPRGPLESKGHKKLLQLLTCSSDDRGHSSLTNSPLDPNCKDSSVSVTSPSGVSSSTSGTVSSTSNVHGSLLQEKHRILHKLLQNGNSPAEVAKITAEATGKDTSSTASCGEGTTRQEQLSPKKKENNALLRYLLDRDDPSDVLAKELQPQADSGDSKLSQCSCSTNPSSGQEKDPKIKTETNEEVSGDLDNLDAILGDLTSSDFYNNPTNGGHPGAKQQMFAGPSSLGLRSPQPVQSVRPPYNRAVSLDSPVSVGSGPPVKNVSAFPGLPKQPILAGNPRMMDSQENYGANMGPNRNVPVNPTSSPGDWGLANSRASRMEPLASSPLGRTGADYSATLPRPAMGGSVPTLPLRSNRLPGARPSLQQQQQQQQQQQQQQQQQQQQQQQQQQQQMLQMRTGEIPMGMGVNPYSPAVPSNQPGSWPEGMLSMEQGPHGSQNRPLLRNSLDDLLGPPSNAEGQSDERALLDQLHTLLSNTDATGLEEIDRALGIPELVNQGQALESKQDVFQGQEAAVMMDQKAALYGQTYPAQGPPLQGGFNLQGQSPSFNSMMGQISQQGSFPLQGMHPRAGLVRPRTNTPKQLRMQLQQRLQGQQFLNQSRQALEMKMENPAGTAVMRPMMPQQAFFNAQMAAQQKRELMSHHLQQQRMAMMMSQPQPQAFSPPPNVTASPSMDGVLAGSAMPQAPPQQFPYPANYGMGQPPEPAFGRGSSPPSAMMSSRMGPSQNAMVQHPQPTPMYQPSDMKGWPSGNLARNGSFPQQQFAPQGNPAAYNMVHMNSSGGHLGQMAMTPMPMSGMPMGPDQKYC
Hsp70 activator: Hsp70 transcriptional activation, primary screen | HeLa Hsp70 promoter luciferase reporter, luminescence; scaled: vehicle 0, proteasome-inhibitor control 100% | activation, % at 10 µM | actives 0.04% (n = 200,000);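 active means activation above the mean across all tested compounds plus 3 SD, cutoff set per campaign, cut at about 5.5% in these data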;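 further: 100% = MG132 at 30 µM as the positive control and 0% = DMSO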
HSP90 confirm: HSP90 inhibition, confirmation assay. shares compounds with HSP90 inh. rabbit reticulocyte lysate, luciferase refolding luminescence, 3 h. AID 1846. inhibition, % at 5.9 µM. actives 64% (n = 2,300); in the data active means inhibition above about 18%;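 further: 0% = vehicle wells and 100% = reference inhibitor wells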
luciferase ctr: firefly luciferase inhibition, HSP90 counter-screen; inhibition, % at 5.9 µM; purified native firefly luciferase, luminescence; actives 48% (n = 2,300); shares compounds with HSP90 inh;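 active means inhibition above the mean inhibition of all tested sample wells plus 3 SD, cut at about 10% in these data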;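 further: 0% = DMSO with luciferase and 100% = wells lacking luciferase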
The depositor's hits bear a star; / = no result given.

SMILES	HSF1 activator	HSP90 inh	NALP1 yeast inh	HSF1 inh	pCIP destab	Hsp70 activator	HSP90 confirm	luciferase ctr
CCn1ccc(C(=O)Nc2ccccc2SC)n1	4	1	22	8	-10	0	/	/
CCCCN(C)C(=O)c1cc2c(s1)-c1ccccc1S(=O)(=O)C2	3	-4	/	1	6	/	/	/
Cc1ccc2cc(NC(=O)c3ccccc3)ccc2n1	38	18*	-17	24	-4	/	15	-3
O=C1C(Cl)=C(Nc2ccccc2)C(=O)c2ccccc21	0	1	45	-6	-16	0	/	/
COc1ccc2c(c1)c(C(=O)CN1CCN(Cc3ccccc3)CC1)c(C)n2C	7	28*	6	0	3	/	-6	-12
c1ccc(-n2cnc3cc(NCc4cccs4)ccc32)cc1	-69	51*	11	-67*	-4	0	63*	61*
O=C(Nc1ccc2nc3n(c(=O)c2c1)CCCCC3)c1c(F)ccc([N+](=O)[O-])c1F	-7	24*	19	-3	-9	/	6	3
COCC(C)n1c(C)cc(C(=O)COC(=O)c2n[nH]c3ccccc23)c1C (configuration not stated)	-59	47*	-3	-53*	0	0	48*	45*
COC(=O)c1ccccc1NC(=O)C1CCCCC1C(=O)O (configuration not stated)	38	-1	/	6	-2	0	/	/
CN(C)c1ccc(N=Cc2cccn2C)cc1	-33	22*	12	-25	-8	/	10	-12
COc1ccc(N=Nc2ccc3ccccc3c2)c(O)c1	-55	30*	3	-41	3	/	53*	55*
CCn1cc(C(=O)NC2CCc3ccccc32)c(=O)c2ccc(C)nc21 (configuration not stated)	20	27*	35	-6	-7	0	-3	-9
Cc1ccc(CS(=O)(=O)CC(C)(O)c2ccc(Cl)cc2)cc1 (configuration not stated)	-1	3	6	10	1	/	/	/
Cn1c(COc2ccccc2O)[n+](C)c2ccccc21	-5	3	-2	-4	-27	/	/	/
CC1(C)Oc2ccc(NC(=O)C3COc4ccccc4O3)cc2O1 (configuration not stated)	-25	27*	30	-11	-18	0	49*	44*
CC(C)Cc1cc(C(=O)Nc2ccc(Br)cc2)no1	-51	-11	/	-33	5	/	/	/
O=C(OCc1ccccn1)c1ccc(COc2ccc3ccccc3c2)o1	33	45*	/	20	2	/	63*	-11
CN(C)CCCN(C(=O)c1ccc(S(=O)(=O)N2CCCCCC2)cc1)c1nc2c(F)cc(F)cc2s1	3	/	/	2	/	/	/	/
O=C(NCCc1ccccc1)c1ccc([N+](=O)[O-])cc1	30	23*	6	5	4	0	34*	30*
O=C(O)COn1c(-c2ccccc2)nc2ccc(Cl)cc21	6	-2	1	0	-10	0	/	/
CCOC(=O)c1c(-c2ccc(C)o2)csc1NC(=S)NC(=O)c1ccccc1Br	85*	21*	/	82	4	0	5	-6
CCCC(=O)Nc1cc2c3c(c1)CCN3C(=O)CC2	3	-1	20	-3	-5	/	/	/
CCCCn1c(NC(=O)c2ccc(F)cc2)c(C#N)c2nc3ccccc3nc21	4	/	/	3	/	/	/	/
CCC(=O)Nc1ccccc1C(=O)OCC(=O)c1ccccc1	79*	52*	-3	35	6	0	66*	-30
COc1ccc(C(=O)N/C(=C\c2ccc3c(c2)OCO3)C(=O)N2CCOCC2)cc1	-3	2	5	-1	-2	/	/	/
SMILES	HSF1 activator	HSP90 inh	NALP1 yeast inh	HSF1 inh	pCIP destab	Hsp70 activator	HSP90 confirm	luciferase ctr
Cc1cccn2c(CN(C)CCC3CCCCO3)c(C(=O)N3CCCCC3)nc12 (configuration not stated)	2	-3	7	-2	-4	0	/	/
CC(C)(C)C(=O)Nc1ccc(NC(=O)c2ccco2)nc1	-91	91*	3	-91*	5	/	89*	84*
Cc1cc2nc(-c3cccnc3SCC(=O)NCc3ccco3)[nH]c2cc1C	25	18*	/	5	/	0	23*	7
O=C(N/N=C/c1ccco1)c1cc(-c2ccccc2)n[nH]1	20	-2	-4	-6	-4	0	/	/
COc1ccc2cc(C(=O)N3CCc4ccccc43)[nH]c2c1	52*	22*	3	44	-7	/	14	-2
Cc1ccc(C(=O)NCCc2cccs2)cc1	-34	55*	4	-23	-2	0	74*	62*
CCOc1cc(/C=C2/C(=O)N(c3ccccc3)N=C2C)ccc1OC(=O)c1ccco1	30	27*	-4	9	-3	0	-8	4
O=C1/C(=C/c2ccncc2)Cc2ccccc21	-16	/	/	1	/	/	/	/
Cc1ccc(/C=N/Nc2cccc(C(=O)O)c2)s1	-43	24*	29	-32	-1	0	86*	85*
CCOC(=O)N1N=C(c2ccc(C)cc2)CC1(O)C(F)(F)F (configuration not stated)	3	20*	30	-8	-13	0	48*	43*
Cc1ccc(C)c(Cn2nnc3c(=O)[nH]c(C4CCN(S(=O)(=O)c5ccc(S(=O)(=O)N(C)C)cc5)CC4)nc32)c1	0	22*	0	0	-12	/	19*	-2
CN1CCN(NC(=O)c2ccc(Cl)c(S(=O)(=O)Nc3ccc(Cl)cc3)c2)CC1	5	2	12	9	15	/	/	/
O=C(Nc1cccs1)Nc1c(F)c(F)c(F)c(F)c1F	13	2	21	17	1	0	/	/
COCCn1c(C)cc(C(=O)CSc2nc3ccccc3s2)c1C	/	28*	18	/	-11	0	67*	68*
COc1ccc(-c2nc3ccccc3s2)cc1O	43	38*	-3	19	-7	0	78*	72*
Cc1ccc(OCC(=O)OC2CCS(=O)(=O)C2)cc1 (configuration not stated)	-3	-1	-8	-5	3	-1	/	/
CCCCN(C)CC(O)Cn1cc(/C=C/C(=O)c2ccc(C)cc2)c2ccccc21 (configuration not stated)	0	2	2	5	5	/	/	/
COc1ccc(C(=O)/C=C/c2ccc(N(C)C)cc2)c(OC)c1	22	3	18	9	-21	/	/	/

Source: PubChem BioAssay
